{
  "source": "PubChem BioAssay (NCI)",
  "key": {"[1]": {"assay": "NCI Yeast Anticancer Drug Screen. Data for the wt1 strain (AID 149);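 note: 0% = growth of vehicle-treated wt1 cultures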", "conditions": "S. cerevisiae wt1 strain (SPY 50644) growth inhibition, stronger effect = higher value", "outline": "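wt1 yeast, compound-treated; % growth inhibition vs vehicle control.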"}, "[2]": {"assay": "NCI Yeast Anticancer Drug Screen. Data for the rad50EPP+ strain (AID 151);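 note: 0% = growth of vehicle-treated control cultures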", "conditions": "S. cerevisiae rad50 mutant strain, stronger effect = higher value", "outline": "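Growth inhibition read against vehicle controls in rad50EPP+ yeast, a strain altered in DNA damage repair, after compound exposure.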"}, "[3]": {"assay": "NCI Yeast Anticancer Drug Screen. Data for the mgt1 strain (AID 153)", "conditions": "S. cerevisiae mgt1 mutant growth inhibition, stronger effect = higher value", "outline": "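mgt1 yeast grown with test compound; read-out is growth inhibition versus vehicle-treated cultures.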"}, "[4]": {"assay": "NCI Yeast Anticancer Drug Screen. Data for the rad50 strain (AID 155);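 note: 0% = growth of vehicle-only cultures of the same strain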", "conditions": "S. cerevisiae rad50 strain growth inhibition, stronger effect = higher value", "outline": "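Genetically altered yeast (DNA repair pathway); compound treatment; growth inhibition vs vehicle ctrl.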"}, "[5]": {"assay": "NCI Yeast Anticancer Drug Screen. Data for the mec2-1 strain (AID 157)", "conditions": "S. cerevisiae mec2-1 strain, stronger effect = higher value", "outline": "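Yeast mec2-1 mutant treated with compound. Readout: growth inhibition vs vehicle controls.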"}, "[6]": {"assay": "NCI Yeast Anticancer Drug Screen. Data for the rad14 strain (AID 159);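 note: 0% = growth of vehicle-treated control cultures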", "conditions": "S. cerevisiae rad14 strain growth inhibition, stronger effect = higher value", "outline": "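Test compounds were applied to a repair-deficient yeast strain. Its growth was then compared with that of cultures given vehicle alone, and inhibition was expressed relative to those controls.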"}, "[7]": {"assay": "NCI Yeast Anticancer Drug Screen. Data for the sgs1 mgt1 strain (AID 161);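 note: 0% = growth of cultures given vehicle only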", "conditions": "S. cerevisiae sgs1 mgt1 strain, stronger effect = higher value", "outline": "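Genetically altered yeast, compound exposure, growth inhibition relative to vehicle.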"}, "[8]": {"assay": "NCI Yeast Anticancer Drug Screen. Data for the CLN2oe strain (AID 163);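 note: 0% = growth of vehicle-only control cultures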", "conditions": "S. cerevisiae CLN2oe strain, stronger effect = higher value", "outline": "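Read-out: yeast growth inhibition, expressed relative to vehicle-only controls. The strain bears an engineered cell-cycle alteration.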"}, "[9]": {"assay": "NCI Yeast Anticancer Drug Screen. Data for the cln2 rad14 strain (AID 165);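 note: 0% = growth equal to vehicle treated cultures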", "conditions": "S. cerevisiae cln2 rad14 strain, stronger effect = higher value", "outline": "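cln2 rad14 yeast strain; compound exposure; growth inhibition read vs vehicle controls.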"}, "[10]": {"assay": "NCI Yeast Anticancer Drug Screen. Data for the bub3 strain (AID 167)", "conditions": "S. cerevisiae bub3 mutant strain, stronger effect = higher value", "outline": "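Yeast carrying a defined mutation is treated with each compound, and growth is compared with that of vehicle-exposed cells to give inhibition.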"}, "[11]": {"assay": "NCI Yeast Anticancer Drug Screen. Data for the wt2 strain (AID 169);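 note: 0% = growth of vehicle-treated yeast cultures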", "conditions": "S. cerevisiae wt2 strain growth inhibition, stronger effect = higher value", "outline": "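Read-out: growth inhibition versus vehicle-treated control cultures after compound exposure of the yeast strain.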"}, "[12]": {"assay": "NCI Yeast Anticancer Drug Screen. Data for the mlh1 strain (AID 171);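 note: 0% = growth of vehicle-treated control cultures of the same strain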", "conditions": "S. cerevisiae mlh1 strain growth inhibition, stronger effect = higher value", "outline": "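Read-out: growth inhibition versus vehicle controls. Strain: engineered yeast with a defined DNA repair or cell cycle defect, compound-treated.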"}, "[13]": {"assay": "NCI Yeast Anticancer Drug Screen. Data for the sgs1 strain (AID 173);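 note: 0% = growth of vehicle-only control cultures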", "conditions": "S. cerevisiae sgs1 mutant, stronger effect = higher value", "outline": "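Read-out: yeast growth inhibition relative to vehicle controls, following compound exposure of a strain with a defined DNA repair/cell cycle alteration.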"}, "[14]": {"assay": "NCI Yeast Anticancer Drug Screen. Data for the mlh1 rad18 strain (AID 175)", "conditions": "S. cerevisiae mlh1 rad18 strain growth inhibition, stronger effect = higher value", "outline": "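Yeast w/ defined DNA-repair lesions; compound exposure; growth vs vehicle controls → % inhibition.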"}, "[15]": {"assay": "NCI Yeast Anticancer Drug Screen. Data for the rad18 strain (AID 177)", "conditions": "S. cerevisiae rad18 mutant growth inhibition, stronger effect = higher value", "outline": "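Readout: growth inhibition vs vehicle controls. Cells: genetically altered yeast strain, DNA repair defect.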"}, "[16]": {"conditions": "at 5.0 µM (retest, dose inferred, filed as 0.5)"}, "[17]": {"conditions": "at 50.0 µM (retest, dose inferred, filed as 5.0)"}},
  "note": "This is part of a sample that, as a whole, favours compounds with a hit. Of some 79,000 tested, about 15% had one in any assay. Values without a mark were called inactive. Activity calls are given as the source filed them. Cut-off read from the data, not from the text of the source: active = growth inhibition above about 70%; inactive = the rest.",
  "data": [
    {"smiles": "O=C(NO)Nc1cc(Cl)cc(Cl)c1", "values": [
      {"measurement": "growth inhibition", "setting": "[1]; at 1.2 µM", "value": -3, "unit": "%"},
      {"measurement": "growth inhibition", "setting": "[1]; at 3.7 µM", "value": -3, "unit": "%"},
      {"measurement": "growth inhibition", "setting": "[1]; at 11.0 µM", "value": "80% (active)"},
      {"measurement": "growth inhibition", "setting": "[1]; at 33.0 µM", "value": "99% (active)"},
      {"measurement": "growth inhibition", "setting": "[1]; at 100.0 µM", "value": "98% (active)"},
      {"measurement": "growth inhibition", "setting": "[2]; at 1.2 µM", "value": -4, "unit": "%"},
      {"measurement": "growth inhibition", "setting": "[2]; at 3.7 µM", "value": -4, "unit": "%"},
      {"measurement": "growth inhibition", "setting": "[2]; at 11.0 µM", "value": 19, "unit": "%"},
      {"measurement": "growth inhibition", "setting": "[2]; at 33.0 µM", "value": "88% (active)"},
      {"measurement": "growth inhibition", "setting": "[2]; at 100.0 µM", "value": "86% (active)"},
      {"measurement": "growth inhibition", "setting": "[3]; at 1.2 µM", "value": -3, "unit": "%"},
      {"measurement": "growth inhibition", "setting": "[3]; at 3.7 µM", "value": 16, "unit": "%"},
      {"measurement": "growth inhibition", "setting": "[3]; at 11.0 µM", "value": "100% (active)"},
      {"measurement": "growth inhibition", "setting": "[3]; at 33.0 µM", "value": "99% (active)"},
      {"measurement": "growth inhibition", "setting": "[3]; at 100.0 µM", "value": "98% (active)"},
      {"measurement": "growth inhibition", "setting": "[4]; at 1.2 µM", "value": 7, "unit": "%"},
      {"measurement": "growth inhibition", "setting": "[4]; at 3.7 µM", "value": 50, "unit": "%"},
      {"measurement": "growth inhibition", "setting": "[4]; [16]", "value": 24, "unit": "%"},
      {"measurement": "growth inhibition", "setting": "[4]; at 11.0 µM", "value": "99% (active)"},
      {"measurement": "growth inhibition", "setting": "[4]; at 33.0 µM", "value": "99% (active)"},
      {"measurement": "growth inhibition", "setting": "[4]; [17]", "value": "99% (active)"},
      {"measurement": "growth inhibition", "setting": "[4]; at 50.0 µM", "value": "99.3% (active)"},
      {"measurement": "growth inhibition", "setting": "[4]; at 100.0 µM", "value": "96% (active)"},
      {"measurement": "growth inhibition", "setting": "[5]; at 1.2 µM", "value": -2, "unit": "%"},
      {"measurement": "growth inhibition", "setting": "[5]; at 3.7 µM", "value": 11, "unit": "%"},
      {"measurement": "growth inhibition", "setting": "[5]; [16]", "value": 0, "unit": "%"},
      {"measurement": "growth inhibition", "setting": "[5]; at 11.0 µM", "value": "99% (active)"},
      {"measurement": "growth inhibition", "setting": "[5]; at 33.0 µM", "value": "99% (active)"},
      {"measurement": "growth inhibition", "setting": "[5]; [17]", "value": "99% (active)"},
      {"measurement": "growth inhibition", "setting": "[5]; at 50.0 µM", "value": "99.2% (active)"},
      {"measurement": "growth inhibition", "setting": "[5]; at 100.0 µM", "value": "98% (active)"},
      {"measurement": "growth inhibition", "setting": "[6]; at 1.2 µM", "value": 8, "unit": "%"},
      {"measurement": "growth inhibition", "setting": "[6]; at 3.7 µM", "value": 20, "unit": "%"},
      {"measurement": "growth inhibition", "setting": "[6]; at 11.0 µM", "value": "99% (active)"},
      {"measurement": "growth inhibition", "setting": "[6]; at 33.0 µM", "value": "98% (active)"},
      {"measurement": "growth inhibition", "setting": "[6]; at 100.0 µM", "value": "98% (active)"},
      {"measurement": "growth inhibition", "setting": "[7]; [16]", "value": 58, "unit": "%"},
      {"measurement": "growth inhibition", "setting": "[7]; [17]", "value": "99% (active)"},
      {"measurement": "growth inhibition", "setting": "[7]; at 50.0 µM", "value": "98.8% (active)"},
      {"measurement": "growth inhibition", "setting": "[8]; at 1.2 µM", "value": 7, "unit": "%"},
      {"measurement": "growth inhibition", "setting": "[8]; at 3.7 µM", "value": 26, "unit": "%"},
      {"measurement": "growth inhibition", "setting": "[8]; at 11.0 µM", "value": "99% (active)"},
      {"measurement": "growth inhibition", "setting": "[8]; at 33.0 µM", "value": "99% (active)"},
      {"measurement": "growth inhibition", "setting": "[8]; at 100.0 µM", "value": "98% (active)"},
      {"measurement": "growth inhibition", "setting": "[9]; [16]", "value": 21, "unit": "%"},
      {"measurement": "growth inhibition", "setting": "[9]; [17]", "value": "99% (active)"},
      {"measurement": "growth inhibition", "setting": "[9]; at 50.0 µM", "value": "99% (active)"},
      {"measurement": "growth inhibition", "setting": "[10]; at 1.2 µM", "value": -2, "unit": "%"},
      {"measurement": "growth inhibition", "setting": "[10]; at 3.7 µM", "value": 10, "unit": "%"},
      {"measurement": "growth inhibition", "setting": "[10]; [16]", "value": -17, "unit": "%"},
      {"measurement": "growth inhibition", "setting": "[10]; at 11.0 µM", "value": "99% (active)"},
      {"measurement": "growth inhibition", "setting": "[10]; at 33.0 µM", "value": "99% (active)"},
      {"measurement": "growth inhibition", "setting": "[10]; [17]", "value": "99% (active)"},
      {"measurement": "growth inhibition", "setting": "[10]; at 50.0 µM", "value": "98.8% (active)"},
      {"measurement": "growth inhibition", "setting": "[10]; at 100.0 µM", "value": "98% (active)"},
      {"measurement": "growth inhibition", "setting": "[11]; at 1.2 µM", "value": -3, "unit": "%"},
      {"measurement": "growth inhibition", "setting": "[11]; at 3.7 µM", "value": 6, "unit": "%"},
      {"measurement": "growth inhibition", "setting": "[11]; at 11.0 µM", "value": "98% (active)"},
      {"measurement": "growth inhibition", "setting": "[11]; at 33.0 µM", "value": "99% (active)"},
      {"measurement": "growth inhibition", "setting": "[11]; at 100.0 µM", "value": "98% (active)"},
      {"measurement": "growth inhibition", "setting": "[12]; at 1.2 µM", "value": 4, "unit": "%"},
      {"measurement": "growth inhibition", "setting": "[12]; at 3.7 µM", "value": 31, "unit": "%"},
      {"measurement": "growth inhibition", "setting": "[12]; at 11.0 µM", "value": "99% (active)"},
      {"measurement": "growth inhibition", "setting": "[12]; at 33.0 µM", "value": "99% (active)"},
      {"measurement": "growth inhibition", "setting": "[12]; at 100.0 µM", "value": "97% (active)"},
      {"measurement": "growth inhibition", "setting": "[13]; at 1.2 µM", "value": -2, "unit": "%"},
      {"measurement": "growth inhibition", "setting": "[13]; at 3.7 µM", "value": 54, "unit": "%"},
      {"measurement": "growth inhibition", "setting": "[13]; at 11.0 µM", "value": "100% (active)"},
      {"measurement": "growth inhibition", "setting": "[13]; at 33.0 µM", "value": "100% (active)"},
      {"measurement": "growth inhibition", "setting": "[13]; at 100.0 µM", "value": "98% (active)"},
      {"measurement": "growth inhibition", "setting": "[14]; [16]", "value": 64, "unit": "%"},
      {"measurement": "growth inhibition", "setting": "[14]; [17]", "value": "99% (active)"},
      {"measurement": "growth inhibition", "setting": "[14]; at 50.0 µM", "value": "99.3% (active)"},
      {"measurement": "growth inhibition", "setting": "[15]; at 1.2 µM", "value": 3, "unit": "%"},
      {"measurement": "growth inhibition", "setting": "[15]; at 3.7 µM", "value": 34, "unit": "%"},
      {"measurement": "growth inhibition", "setting": "[15]; at 11.0 µM", "value": "99% (active)"},
      {"measurement": "growth inhibition", "setting": "[15]; at 33.0 µM", "value": "99% (active)"},
      {"measurement": "growth inhibition", "setting": "[15]; at 100.0 µM", "value": "98% (active)"}
    ]}
  ]
}
